Laboratory results reported in PubChem BioAssay (NCATS).
Several values for one entry are separate records, joined by “and”; a condition that tells them apart may be missing. Equal entries are not always repeated. Records with an inconclusive call do not appear. Where a structure was tested more than once in an assay, its records may differ in their call. Activity calls are given as the source filed them. Calls come from the whole dose curve; as a rule, active = well fitted inhibition curve with a large enough effect; inconclusive = small, poorly fitted or top-dose-only effect; inactive = flat fitted curve, though single readings scatter.

What was measured:
[1] = test system: CRL-7250; assay: Cytotoxic Profiling of Annotated Libraries Using Quantitative High-Throughput Screening (AID 1296008); conditions: Five cell lines viability, CellTiter-Glo ATP luminescence, 48-72 h; max response: active compounds read low; note: potency is the fitted concentration of half-maximal effect; for max response: % is set by controls: 0 for no effect and ±100 for the full control effect
Summary of the method: (§1)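 Compounds were pin-transferred onto cells and incubated 48 or 72 hr at 37 degree Celsius, 95% humidity. CellTiter-Glo was added, plates sat 10 min at room temperature, then ATP-coupled luminescence was imaged as the viability read-out.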

[2] = test system: HEK293; assay: as above; conditions: Five cell lines viability, CellTiter-Glo ATP luminescence, 48-72 h; max response: active compounds read low
Summary of the method: as §1

[3] = test system: NIH3T3; assay: as above; conditions: Five cell lines viability, CellTiter-Glo ATP luminescence, 48-72 h; max response: active compounds read low
Summary of the method: as §1

[4] = test system: HaCat; assay: as above; conditions: Five cell lines viability, CellTiter-Glo ATP luminescence, 48-72 h; max response: active compounds read low
Summary of the method: as §1

[5] = test system: KB-3-1; assay: as above; conditions: Five cell lines viability, CellTiter-Glo ATP luminescence, 48-72 h; max response: active compounds read low
Summary of the method: as §1

[6] = test system: HACAT; assay: qHTS assay to identify novel small-molecules to repurpose for Merkel cell carcinoma treatment (AID 1296009); conditions: MCC and control cell lines, CellTiter-Glo viability, 72 h; at 44.8 µM (top of the series) unless noted
Summary of the method: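 Viability readout: ATP luminescence (CellTiter-Glo) after 72 hr drug exposure at 37 degree celsius. Dose-response format was 8 points for NPC and 11 points for MIPE; data normalized to in-plate controls.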
Note: nearly all actives have a fitted effect of over 60% in size.

CCNC(=O)c1cc2c(-c3cc(OCCN4CCCC4)c(Cl)cc3Cl)nc(N)nc2s1
active: Potency [1] 4.69 µM | Potency [2] 418 nM | Potency [3] 2350 nM

CC(C)OC(=O)[C@H](C)N[P@](=O)(OC[C@H]1O[C@@H](n2ccc(=O)[nH]c2=O)[C@](C)(F)[C@H]1O)Oc1ccccc1
inactive: max response [1] -5.93% | max response [4] -9.66% | max response [5] 1.17% | max response [3] -9.86%

COC1=C2C[C@@H](C)C[C@H](OC)[C@@H](O)[C@@H](C)C=C(C)[C@H](OC(N)=O)[C@@H](OC)C=CC=C(C)C(=O)NC(=CC1=O)C2=O
active: Potency [1] 7.43 µM | Potency [2] 4690 nM | Potency [5] 2.09 µM | Potency [3] 9350 nM

O=c1ccn([C@@H]2O[C@H](CO)[C@H](O)[C@@H]2F)c(=O)[nH]1
inactive: max response [1] -4.58% | max response [4] 4.18% | max response [5] 5.55% | max response [3] 2.94%

C=CC(=O)Nc1ccc2ncnc(Nc3ccc(OCc4cccc(F)c4)c(Cl)c3)c2c1
active: Potency [1] 14.6 µM | Potency [4] 1.87 µM and 580 nM | Potency [5] 9.35 µM

Cn1cc(-c2cnn3c(N)c(Br)c([C@H]4CCCNC4)nc23)cn1
active: Potency [1] 20.9 µM | Potency [2] 418 nM | Potency [5] 10.5 µM | Potency [3] 662 nM

COc1cccc2c1C(=O)c1c(O)c3c(c(O)c1C2=O)C[C@@](O)(C(=O)CO)C[C@H]3O[C@H]1C[C@H](N)[C@H](O)[C@H](C)O1
active: Potency [1] 0.418 µM | Potency [4] 264 nM | Potency [5] 0.526 µM

CC(=O)OCC(=O)[C@@]12N=C(C)O[C@H]1C[C@H]1[C@@H]3CCC4=CC(=O)C=C[C@]4(C)[C@@H]3[C@@H](O)C[C@@]12C
inactive: max response [1] 0.387% | max response [4] -2.39% | max response [5] 7.6% | max response [3] -3.36%

COc1ccc(S(=O)(=O)Nc2cccnc2Nc2ccc(O)cc2)cc1
inactive: max response [4] -5.46%
active: Potency [1] 3.66 µM | Potency [4] 20900 nM | Potency [5] 332 nM and 820 nM

O=C(C=CC=Cc1ccc2c(c1)OCO2)N1CCCCC1
inactive: max response [1] -3.96% | max response [4] -2.24% | max response [5] -6.15% | outcome [3]

C=CCNc1c(O)cc2c(O)c1C[C@@H](C)C[C@H](OC)[C@@H](O)[C@@H](C)C=C(C)[C@H](OC(N)=O)[C@@H](OC)C=CC=C(C)C(=O)N2
active: Potency [1] 0.0372 µM | Potency [4] 372 nM | Potency [5] 0.0935 µM | Potency [3] 590 nM

CCc1c(O)cc(O)c(C(=O)c2ccc(OCCN3CCOCC3)c(OC)c2)c1CC(=O)N(CCOC)CCOC
active: Potency [1] 1.32 µM | Potency [2] 833 nM | Potency [3] 11800 nM

FC(F)(F)c1ccc(Nc2nc3ccc(Oc4ccnc(-c5ncc(C(F)(F)F)[nH]5)c4)cc3[nH]2)cc1
active: Potency [1] 13.2 µM and 14.6 µM
inactive: max response [4] -7.61% and -42.8%

CC(Oc1ccc(O)cc1)(P(=O)(O)O)P(=O)(O)O
inactive: max response [1] 3.19% | outcome [4] | max response [5] -8.06% | max response [3] -5.52% | outcome [6]
